Reference: PubChem BioAssay (NCI)
This is part of a sample that, as a whole, favours compounds with a hit. Of some 83,000 tested, about 20% had one in any assay.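 48-hour exposure, single concentration, 96-well plates; percent growth endpoint where 0 means no net growth. Active: below 10.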 A number with no mark means an inactive call. Calls of active or inactive are those of the source.

What was measured:
Assay in all cases: NCI-60 one-dose screen, 48 h (100 = growth as untreated, 0 = no growth, -100 = all killed)
Conditions in all cases: 10 µM unless noted
HCT-15 colon = tested on: HCT-15 colon
HT29 colon = tested on: HT29 colon
SNB-75 CNS = tested on: SNB-75 CNS
SNB-19 CNS = tested on: SNB-19 CNS
U251 CNS = tested on: U251 CNS
PC-3 prostate = tested on: PC-3 prostate
SK-MEL-5 melanoma = tested on: SK-MEL-5 melanoma
UACC-62 melanoma = tested on: UACC-62 melanoma
LOX IMVI melanoma = tested on: LOX IMVI melanoma
SK-MEL-28 melanoma = tested on: SK-MEL-28 melanoma
SK-MEL-2 melanoma = tested on: SK-MEL-2 melanoma
EKVX NSCLC = tested on: EKVX NSCLC
SN12C renal = tested on: SN12C renal
UO-31 renal = tested on: UO-31 renal
TK-10 renal = tested on: TK-10 renal
ACHN renal = tested on: ACHN renal
CAKI-1 renal = tested on: CAKI-1 renal
CCRF-CEM leukemia = tested on: CCRF-CEM leukemia
MOLT-4 leukemia = tested on: MOLT-4 leukemia

| SMILES | growth (HCT-15 colon) [%] | growth (HT29 colon) | growth (SNB-75 CNS) [%] | growth (SNB-19 CNS) [%] | growth (U251 CNS) [%] | growth (PC-3 prostate) [%] | growth (SK-MEL-5 melanoma) | growth (UACC-62 melanoma) | growth (LOX IMVI melanoma) | growth (SK-MEL-28 melanoma) [%] | growth (SK-MEL-2 melanoma) [%] | growth (EKVX NSCLC) [%] | growth (SN12C renal) [%] | growth (UO-31 renal) [%] | growth (TK-10 renal) [%] | growth (ACHN renal) [%] | growth (CAKI-1 renal) [%] | growth (CCRF-CEM leukemia) [%] | growth (MOLT-4 leukemia) [%] |
| --- | --- | --- | --- | --- | --- | --- | --- | --- | --- | --- | --- | --- | --- | --- | --- | --- | --- | --- | --- |
| CN1CCC(=C(c2ccccc2)c2ccccc2)C(c2ccccc2)C1 (configuration not stated) | 82.5 | 82.9% | 88 | 95.5 | 93.3 | 93.6 | 101% | 97.1% | 86% | 110 | 102 | 89 | 99.4 | 84.9 | 96.2 | 93.1 | 66.4 | 105 | 92.1 |
| Cc1ccc(S(=O)(=O)NNC(=O)/C(=C\c2ccc(Cl)cc2)c2nc3ccccc3s2)cc1 | 79.5 | 106% | 68.4 | 88.3 | 97.5 | 90.5 | 94.9% | 80.7% | 90.5% | 101 | 99.4 | 91.1 | 92.5 | 75.1 | 132 | 97.7 | 83.8 | 83.6 | 80.1 |
| O=C(c1ccccc1)N1N=C(c2ccc(-n3ccc(C(F)(F)F)n3)c(F)c2)CC1c1ccc[nH]1 (configuration not stated) | 100 | 98.8% | 98.4 | 99.1 | 98.5 | 101 | 103% | 101% | 101% | 111 | 102 | 100 | 101 | 90.4 | 99.2 | 110 | 98.3 | 105 | 98.8 |
| C/C(=N\Nc1cc(C)nc2ccc(Br)cc12)c1ccc([N+](=O)[O-])cc1 | 21.7 | 37.3% | 105 | 75.7 | 20 | 74.8 | 92.3% | 89.6% | -29.9% (active) | 99.2 | 93.1 | 78.2 | 60.2 | 64.4 | 115 | 42.5 | 84.6 | 13.5 | 53.1 |
| CC(=O)Nc1ccc(-n2cnc3cc(-c4ccc(OCCN5CCCCC5)cc4)ccc32)cc1 | 43.6 | 2.12% (active) | 88.2 | 88 | 44 | 64.3 | 79% | 120% | 86.8% | 107 | 119 | 97.9 | 67.1 | 56.3 | 146 | 76.8 | 84.2 | 54.8 | 73.1 |
| Cn1c2ccccc2c2c3c(c4c5ccccc5n(C)c4c21)C(=O)OC3 | 96.7 | 105% | 68.1 | 92.7 | 104 | 90.6 | 93.5% | 88.6% | 88.2% | 120 | 107 | 88.1 | 92.3 | 61 | 135 | 87.3 | 82.6 | 98.4 | 89.7 |
| CCN(CC)c1ccc(/C=N/NC(=O)CSc2nc3ccccc3c(=O)n2Cc2ccc(S(N)(=O)=O)cc2)c(O)c1 | 47.5 | 32.1% | 38.8 | 41.8 | 24.4 | 48.8 | 5.72% (active) | 6.51% (active) | 1.32% (active) | 33.1 | 10.5 | 35.1 | 32.5 | 45.9 | 15.1 | 33.6 | 31 | 10.8 | 11.1 |
| O=C(Nc1ccc(F)cc1)Nc1ccc(NC(=O)c2cc(Cl)nc3ccccc23)cc1 | 98.7 | 65.3% | 67.2 | 49.7 | 62.8 | 59.4 | 70.1% | 72% | 55% | 77.7 | 90.3 | 89.2 | 73.6 | 83.1 | 83.5 | 102 | 78.5 | 41.9 | 64.2 |
